Data on 6 molecules can be found in PubChem BioAssay (Tox21).

Values joined by “and” are separate entries in the source; they are usually repeats but may differ in a detail not shown here. Equal values may be shown once. Inconclusive results are not listed. Some compounds were tested as several samples or in several runs, with calls that do not always agree. Active and inactive are the calls of the source. Unless noted, calls follow the shape of the full dose curve.

Test [1] has as its target Gonadotropin-releasing hormone receptor (Homo sapiens) (UniProt P30968). As to the kind of experiment: Human gonadotropin-releasing hormone receptor (GnRHR) small molecule agonists, calcium flux assay in GnRHR-HEK293 cells (AID 1920063). Also: nearly all actives have a fitted effect of over 35% in size. Also: potency is read from the fitted curve at half-maximal effect. An outline of the steps: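 Compounds dissolved in DMSO are pin-transferred onto dye-loaded GnRHR-HEK293 cells, which were seeded 18 h before at 37 C/5% CO2. Calcium signal is read as fluorescence intensity at 1 s intervals for 3 min.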
(Calcium assays in cells follow changes in intracellular calcium, usually with a dye or a luminescent sensor.)

For test [2], the target named is KiSS-1 receptor (Homo sapiens) (UniProt Q969F8). As to the kind of experiment: Human kisspeptin (KISS1R) small molecule agonists, calcium flux assay in KISS1R-HEK293 cells (AID 1920064; active = well fitted activation curve with a large enough effect in the repeat runs). The method, boiled down: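 Cell line: HEK293, stable human KISS1R. Dye loading 1 h at 37 C after 18 h culture. Read: kinetic fluorescence, 480/540 nm, 3 min at 1 s intervals.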
Test [3] in a line: G protein-coupled receptor (GPCR) small molecule agonists, calcium flux assay: HEK293 wild type cell line counter screen (AID 1920065). The method, boiled down:
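Tox21 10K compounds, 15 concentrations each in triplicate, pin-transferred in DMSO onto dye-loaded cells; kinetic read at 480/540 nm for 3 min, 1 s intervals.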

Test [4] is described as follows: p53 small molecule agonists, cell-based qHTS assay with human liver microsomes (AID 1963577).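 Also: p53 response element beta-lactamase reporter cells with liver microsomes plus NADPH.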 The method, boiled down:
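Steps: plate p53RE-bla cells, incubate 5 h at 37 C; add compound in DMSO; add microsomes (0.5 mg/mL final) and NADPH (0.5 mg/mL final); incubate 16 h at 37 C; add LiveBLAzer, 2 h RT; read fluorescence.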
(In general: qHTS replaces the single test concentration by a dilution series.)

The nature of test [5]: p53 small molecule agonists, cell-based qHTS assay with rat liver microsomes (AID 1963578). An outline of the steps:
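Metabolic activation is supplied by rat liver microsomes with NADPH (each 0.5 mg/mL final). p53RE-bla cells incubate with compound 16 h at 37 C; reporter activity is measured by LiveBLAzer fluorescence.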

Test [6] can be described thus: p53 small molecule agonists, cell-based qHTS assay with human liver microsomes: qHTS cell viability counter screen (AID 1963579). Also: nearly all actives have a fitted effect of over 45% in size. Also: potency is read from the fitted curve at half-maximal effect. The method, boiled down:
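After the 460/530 nm beta-lactamase read, CellTiter-Glo was added to the same wells and luminescence measured after 30 min at room temperature, giving viability of p53RE-bla cells treated 16 h with compounds plus microsomes and NADPH.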

A short description of test [7]: p53 small molecule agonists, cell-based qHTS assay with rat liver microsomes: qHTS cell viability counter screen (AID 1963580). Also: nearly all actives have a fitted effect of over 45% in size. Also: potency is read from the fitted curve at half-maximal effect. An outline of the steps:
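Cytotoxicity counter screen: intracellular ATP read by CellTiter-Glo luminescence in the p53 reporter wells. HCT-116 p53RE-bla cells were treated for 16 h at 37 C alongside rat liver microsomes and NADPH, each 0.5 mg/mL final.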

Test [8] can be described thus: p53 small molecule agonists, cell-based qHTS assay: qHTS cell viability counter screen (AID 1963581). Also: nearly all actives have a fitted effect of over 45% in size. An outline of the steps: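 ATP content measured by luminescence in HCT-116 p53RE-bla cells treated 16 h at 37 C, same wells as the reporter screen.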
For test [9], the target named is 5-hydroxytryptamine receptor 2A (Homo sapiens) (UniProt P28223). Description: 5-hydroxytryptamine receptor 2A (HTR2A) small molecule antagonists, cell-based qHTS assay (AID 1963586). Also: nearly all actives have a fitted effect of over 45% in size. An outline of the steps:
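CHO cells stably expressing human HTR2A were plated for 18 h at 37 C, then loaded with calcium dye for 1 h. Compounds were preincubated 5 min at room temperature before DOI (4 nM solution) was added. Kinetic fluorescence was read for 3 min.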

The target is the same in test [10]. As to the kind of experiment: 5-hydroxytryptamine receptor 2A (HTR2A) small molecule agonists, cell-based qHTS assay (AID 1963587). Also: nearly all actives have a fitted effect of over 30% in size. Also: potency is read from the fitted curve at half-maximal effect. An outline of the steps: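 Kinetic calcium-flux fluorescence (2 min, 1 sec intervals) after compound addition in agonist mode. HTR2A-CHO cells were cultured 18 h, then dye-loaded 1 h at 37 C.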
Test [11] deals with Muscarinic acetylcholine receptor M1 (Homo sapiens) (UniProt P11229). Description: Cholinergic receptor muscarinic 1 (CHRM1) small molecule antagonists, cell-based qHTS assay (AID 1963588). Also: nearly all actives have a fitted effect of over 40% in size. Also: potency is read from the fitted curve at half-maximal effect. The method, boiled down:
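Compounds were tested at 15 concentrations in three independent runs. Dye-loaded CHRM1-CHO cells were exposed 5 min at room temperature before stimulation by acetylcholine added at 50nM. Intracellular calcium was read kinetically on FDSS for 3 min.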

The target is the same in test [12]. As to the kind of experiment: Cholinergic receptor muscarinic 1 (CHRM1) small molecule agonists, cell-based qHTS assay (AID 1963589). Also: nearly all actives have a fitted effect of over 35% in size. The method, boiled down:
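Homogeneous fluorescence calcium flux, agonist mode. Human M1-expressing CHO cells; compound dosed at 15 concentrations, three independent runs; signal sampled every 1 sec.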

Test [13] is described as follows: cAMP Responsive Elements (CRE) small molecule agonists, cell-based qHTS assay (AID 1963590). The method, boiled down:
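HEK 293T cells stably bearing CRE-bla were plated at 2,000 cells per well and rested 18 h. Compounds, positive controls or DMSO were added for 3 h at 37 C. LiveBLAzer B/G substrate was then loaded for 2 h at room temperature.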

A short description of test [14]: cAMP Responsive Elements (CRE) small molecule antagonists, cell-based qHTS assay (AID 1963591; active = well fitted inhibition curve with a large enough effect in the signal ratio in the repeat runs, not every such curve was filed as active; the % refers to the signal ratio). An outline of the steps:
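First, CRE-bla HEK293T cells settled 18 h at 37 C. Next, compound and 0.25 uM final NKH477 were applied for 3 h. Last, LiveBLAzer B/G substrate was loaded for 2 h at room temperature.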

The target of test [15] is Beta-2 adrenergic receptor (Homo sapiens) (UniProt P07550). Description: Adrenergic beta2 receptor (ADRB2) small molecule antagonists, cell-based qHTS assay (AID 1963592). Also: series mostly up to about 92 µM; nearly all actives have a fitted effect of over 50% in size. An outline of the steps:
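Assay format: CHO-ADRB2 cells, 18-20hr seeding at 37C/5% CO2, then compound plus 1nM isoproterenol agonist mix for 0.5hr RT. Homogeneous time-resolved fluorescence cAMP detection after 1hr, expressed as 665/615 nm ratio.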

In test [16] the target is D(2) dopamine receptor (Homo sapiens) (UniProt P14416). Description: Dopamine D2 receptor (DRD2) small molecule agonists, cell-based qHTS assay (AID 1963594). Also: nearly all actives have a fitted effect of over 35% in size. An outline of the steps: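 cAMP accumulation in DRD2-HEK293 cells measured by HTRF after 1 h detection; compounds added 10 min before NKH477 (200nM […]) forskolin-analogue stimulation, 30 min at room temperature, with Ro20-1724 present at 0.1 mM final.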

The target is the same in test [17]. Description: Dopamine D2 receptor (DRD2) small molecule antagonists, cell-based qHTS assay (AID 1963595; active = well fitted inhibition curve with a large enough effect in the signal ratio in the repeat runs, with a control signal flat; the % refers to the signal ratio). The method, boiled down: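 HEK293 cells stably expressing DRD2, preincubated with 0.1 mM Ro20-1724 and compounds 10 min, were stimulated with 200 nM NKH477 plus 12 nM quinpirole for 30 min at room temperature; cAMP measured by HTRF (665/620 nm).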
The nature of test [18]: p53 small molecule agonists, cell-based qHTS assay (AID 1963582; active = well fitted activation curve with a large enough effect in the signal ratio in the repeat runs, not every such curve was filed as active; the % refers to the signal ratio; also: potency is read from the fitted curve at half-maximal effect). The method, boiled down:
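16 h compound exposure (37 C) of p53 response element–bla cells, preceded by 5 h recovery at 37 C/5% CO2; read-out via LiveBLAzer B/G FRET substrate, 2 h RT, fluorescence intensity.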

The target of test [19] is Beta-2 adrenergic receptor (Homo sapiens) (UniProt P07550). Description: Adrenergic beta2 receptor (ADRB2) small molecule agonists, cell-based qHTS assay (AID 1963593).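 Also: CHO cells stably overexpressing human ADRB2.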 An outline of the steps: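 CHO cells stably over-expressing ADRB2 were plated overnight at 37C, then dosed with compounds plus a stimulation mix containing 100uM IBMX and 25uM Ro-20-1724 for 0.5hr at room temperature. cAMP was measured by HTRF competition, 1hr.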
Chain of Beta-2 adrenergic receptor (Homo sapiens) (P07550 whole entry, looked up): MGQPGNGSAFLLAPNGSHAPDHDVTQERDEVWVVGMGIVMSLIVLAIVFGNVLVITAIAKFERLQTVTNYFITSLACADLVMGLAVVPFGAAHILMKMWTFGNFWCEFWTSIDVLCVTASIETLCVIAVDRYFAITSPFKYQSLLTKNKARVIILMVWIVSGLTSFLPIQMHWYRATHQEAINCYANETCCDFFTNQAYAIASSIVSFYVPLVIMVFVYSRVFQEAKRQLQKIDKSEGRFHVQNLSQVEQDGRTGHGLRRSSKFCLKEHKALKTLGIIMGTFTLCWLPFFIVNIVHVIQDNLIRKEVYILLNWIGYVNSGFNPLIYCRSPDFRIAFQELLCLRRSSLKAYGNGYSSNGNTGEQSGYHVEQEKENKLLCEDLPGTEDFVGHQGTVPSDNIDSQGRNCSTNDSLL

Chain of Gonadotropin-releasing hormone receptor (Homo sapiens) (P30968 whole entry, looked up): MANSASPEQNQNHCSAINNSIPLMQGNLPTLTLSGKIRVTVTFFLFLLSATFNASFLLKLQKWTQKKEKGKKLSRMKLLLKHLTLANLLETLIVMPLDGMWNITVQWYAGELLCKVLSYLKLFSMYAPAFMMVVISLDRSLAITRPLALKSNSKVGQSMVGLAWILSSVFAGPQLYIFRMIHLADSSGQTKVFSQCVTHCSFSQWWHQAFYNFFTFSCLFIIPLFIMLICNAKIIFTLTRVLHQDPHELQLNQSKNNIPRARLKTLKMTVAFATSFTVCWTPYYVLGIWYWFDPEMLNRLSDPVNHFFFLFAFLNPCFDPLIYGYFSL
Chain of 5-hydroxytryptamine receptor 2A (Homo sapiens) (P28223 whole entry, looked up): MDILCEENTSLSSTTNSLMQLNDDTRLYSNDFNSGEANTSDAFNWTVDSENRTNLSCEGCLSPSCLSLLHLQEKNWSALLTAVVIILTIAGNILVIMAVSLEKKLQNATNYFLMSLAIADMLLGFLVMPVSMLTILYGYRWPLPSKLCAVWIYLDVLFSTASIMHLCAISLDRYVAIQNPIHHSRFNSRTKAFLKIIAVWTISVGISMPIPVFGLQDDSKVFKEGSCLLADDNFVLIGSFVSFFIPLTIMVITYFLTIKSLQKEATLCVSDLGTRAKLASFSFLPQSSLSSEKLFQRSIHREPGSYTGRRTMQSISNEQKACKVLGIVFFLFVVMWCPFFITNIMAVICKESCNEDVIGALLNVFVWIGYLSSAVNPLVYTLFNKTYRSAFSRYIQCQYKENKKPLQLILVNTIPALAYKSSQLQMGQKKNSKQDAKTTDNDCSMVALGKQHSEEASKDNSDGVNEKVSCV
Chain of D(2) dopamine receptor (Homo sapiens) (P14416 whole entry, looked up): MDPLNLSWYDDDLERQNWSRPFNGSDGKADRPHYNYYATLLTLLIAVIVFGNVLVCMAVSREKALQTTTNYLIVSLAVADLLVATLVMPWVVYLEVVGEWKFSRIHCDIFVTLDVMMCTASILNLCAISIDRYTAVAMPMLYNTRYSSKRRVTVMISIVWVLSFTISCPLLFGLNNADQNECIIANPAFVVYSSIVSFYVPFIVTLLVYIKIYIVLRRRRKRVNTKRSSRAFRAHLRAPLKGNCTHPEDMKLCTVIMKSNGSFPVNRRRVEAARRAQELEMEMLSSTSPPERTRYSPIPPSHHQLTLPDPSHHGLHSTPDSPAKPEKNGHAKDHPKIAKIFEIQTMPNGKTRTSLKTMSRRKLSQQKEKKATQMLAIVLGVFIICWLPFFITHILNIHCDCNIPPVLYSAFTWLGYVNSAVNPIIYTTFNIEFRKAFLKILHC
Chain of KiSS-1 receptor (Homo sapiens) (Q969F8 whole entry, looked up): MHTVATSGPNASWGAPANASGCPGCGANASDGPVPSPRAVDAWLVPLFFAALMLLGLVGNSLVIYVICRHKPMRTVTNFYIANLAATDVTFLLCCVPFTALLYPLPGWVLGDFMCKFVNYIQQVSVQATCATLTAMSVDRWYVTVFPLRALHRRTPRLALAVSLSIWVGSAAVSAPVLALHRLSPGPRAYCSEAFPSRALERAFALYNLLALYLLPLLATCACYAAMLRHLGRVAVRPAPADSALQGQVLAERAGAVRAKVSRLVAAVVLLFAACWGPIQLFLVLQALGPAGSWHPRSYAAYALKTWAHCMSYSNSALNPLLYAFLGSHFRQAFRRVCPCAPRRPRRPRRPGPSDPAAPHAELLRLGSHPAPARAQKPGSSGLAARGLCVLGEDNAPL
Chain of Muscarinic acetylcholine receptor M1 (Homo sapiens) (P11229 whole entry, looked up): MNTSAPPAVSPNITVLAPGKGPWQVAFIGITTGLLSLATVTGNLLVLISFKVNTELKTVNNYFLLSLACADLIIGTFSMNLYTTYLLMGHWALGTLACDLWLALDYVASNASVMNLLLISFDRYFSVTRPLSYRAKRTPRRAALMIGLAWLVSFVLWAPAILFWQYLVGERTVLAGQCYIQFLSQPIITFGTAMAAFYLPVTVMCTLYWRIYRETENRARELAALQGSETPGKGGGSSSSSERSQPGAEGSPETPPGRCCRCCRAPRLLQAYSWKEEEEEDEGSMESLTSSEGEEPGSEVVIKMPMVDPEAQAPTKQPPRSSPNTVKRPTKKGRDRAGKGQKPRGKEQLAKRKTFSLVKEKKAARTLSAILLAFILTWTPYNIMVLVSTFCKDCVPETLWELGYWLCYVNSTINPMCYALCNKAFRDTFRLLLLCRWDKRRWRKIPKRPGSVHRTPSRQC

As for `N#Cc1cc([N+](=O)[O-])ccc1N`, the Potency entry in test [1], in [2], in test [3], in [4], in [5] and in test [6] was “inactive” each time. In addition, the Potency entry in [7], in [8], in [9], in test [10], in test [11] and in test [12] was “inactive” each time. Also, the Potency entry in test [13], in [14], in test [15], in test [16] and in test [17] was “inactive” throughout.
Take `O=C1C2(Cl)C3(Cl)C4(Cl)C(Cl)(Cl)C5(Cl)C3(Cl)C1(Cl)C5(Cl)C24Cl` (stereo not given): the Potency was 38.3 µM (active) in [1]; 31.9 µM (active) and inactive in test [6]; 45 µM (active) in [7]; 54 µM (active) and 46.9 µM (active) in [10]; 29.3 µM (active) and 20.2 µM (active) in [11]. For the same molecule, the Potency result in [2], in test [3], in test [4], in test [5], in test [15] and in test [16] was “inactive” throughout.
Turning to `c1nc[nH]n1`, the Potency result in test [1], in [2], in test [3], in [4], in test [5] and in test [6] was “inactive” throughout. For the same molecule, the Potency result in [7], in test [8], in test [18], in test [10], in test [11] and in [12] was “inactive” throughout. Besides, the Potency entry in test [13], in [15], in test [19] and in test [17] was “inactive” in each case.
Consider `CCCCOC(=O)c1ccccc1C(=O)OCCCC`, for which the Potency result in test [1], in test [2], in test [3], in test [4], in [5] and in [6] was “inactive” each time. Moreover, the Potency entry in [7], in test [8], in [9], in test [10], in test [11] and in [12] was “inactive” in each case. Also, the Potency result in test [13], in [14], in test [15], in test [19], in test [16] and in test [17] was “inactive” each time.
For the molecule `CC(c1ccc(O)cc1)c1ccc(O)cc1`, the Potency result in [1], in [2], in test [3], in test [4], in test [5] and in [6] was “inactive” throughout. Besides, the Potency result in [7], in test [8], in [9], in test [10], in test [12] and in [13] was “inactive” each time. Moreover, the Potency result in [15] and in test [17] was “inactive” throughout. Besides, the Potency in [18] is 38.2 µM (active); in [11], 15.7 µM (active) and inactive.
Consider `CN(CCO)CCO`, for which the Potency result in test [1], in test [2], in test [3], in test [4], in test [5] and in test [6] was “inactive” in each case. The Potency result in test [7], in [8], in test [18], in [10], in test [11] and in test [12] was “inactive” throughout. Besides, the Potency result in test [13], in [14], in [15], in [16] and in [17] was “inactive” throughout.
